Data from PubChem BioAssay AID1946 (Johns Hopkins Ion Channel Center, 2009).
The campaign covered roughly 2,400 compounds. About 180 (7.5%) were called active. This is one part of a sample in which actives are shown more often than they occur. Values without a mark were called inactive.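 The calls were made as follows: active = readout below zero, meaning a drop past 3 SD under the dofetilide-free negative control mean; inactive = the rest.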

Target: Potassium voltage-gated channel subfamily KQT member 2 (Rattus norvegicus) (UniProt O88943)
Sequence (O88943 whole entry, looked up): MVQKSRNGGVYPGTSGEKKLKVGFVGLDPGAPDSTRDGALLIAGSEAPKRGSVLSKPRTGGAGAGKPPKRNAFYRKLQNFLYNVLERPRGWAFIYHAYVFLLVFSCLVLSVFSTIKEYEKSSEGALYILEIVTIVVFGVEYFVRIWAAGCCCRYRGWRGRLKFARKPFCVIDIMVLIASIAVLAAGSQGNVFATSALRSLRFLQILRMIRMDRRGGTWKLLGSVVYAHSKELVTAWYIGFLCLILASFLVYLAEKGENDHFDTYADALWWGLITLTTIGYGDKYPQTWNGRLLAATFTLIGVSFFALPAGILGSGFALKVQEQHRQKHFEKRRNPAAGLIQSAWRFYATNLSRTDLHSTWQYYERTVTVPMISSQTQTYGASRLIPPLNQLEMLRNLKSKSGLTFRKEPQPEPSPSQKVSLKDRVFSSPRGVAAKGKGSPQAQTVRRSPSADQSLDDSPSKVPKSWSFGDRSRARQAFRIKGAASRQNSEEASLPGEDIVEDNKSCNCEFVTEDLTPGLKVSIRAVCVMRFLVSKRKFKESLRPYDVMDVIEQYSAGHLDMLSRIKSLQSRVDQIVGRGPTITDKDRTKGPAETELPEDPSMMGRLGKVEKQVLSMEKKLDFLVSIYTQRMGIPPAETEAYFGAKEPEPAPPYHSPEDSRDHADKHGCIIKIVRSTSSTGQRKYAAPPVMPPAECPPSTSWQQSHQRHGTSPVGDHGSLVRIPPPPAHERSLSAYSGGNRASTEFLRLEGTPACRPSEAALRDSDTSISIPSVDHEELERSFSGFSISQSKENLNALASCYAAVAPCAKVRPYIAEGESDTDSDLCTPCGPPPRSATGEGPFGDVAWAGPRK
Assay: KCNQ2 blockade in CHO cells – cell-based, FluxOR thallium flux, counter-screen for hERG block protector project, confirmation (AID 1946)
Details: FluxOR thallium flux fluorescence, at 10 µM, stronger effect = lower value, zero marks the 3-SD hit cutoff

Point of comparison: `O=C(NC(=S)Nc1ccc(C(F)(F)F)cc1)c1csnn1`, activity change vs negative control 110%. Against it:
- CC(Oc1ccc(Br)cc1Br)C(=O)Nc1cccnc1 (configuration not stated) — lower, 7.4%
- CC1CCN(C(=S)NC(=O)c2ccc(C(C)(C)C)cc2)CC1 — lower, 38.5%
- COc1cc2c(cc1OC)C(C)N(C(=S)NC(=O)c1ccccc1)CC2 (configuration not stated) — lower, 18.6%
- COc1ccc(NC(=O)N2CCN(c3ccc([N+](=O)[O-])cc3)CC2)cc1OC — lower, 8.2%
- Nc1nonc1-n1nnc(C(=O)N/N=C/c2cccc(Cl)c2Cl)c1CN1CCCC1 — lower, 5.3%
- CCCOc1ccc(-c2c(C(=O)N/N=C/c3ccccc3OCC)nnn2-c2nonc2N)cc1 — lower, 11.7%
- CC1CCc2c(sc3[nH]c(=S)n(C)c(=O)c23)C1 (configuration not stated) — lower, 100%
- CN1N=C(C(=O)N2CCc3c([nH]c4ccccc34)C2c2c(F)cccc2Cl)CCC1=O (configuration not stated) — lower, 0.6%
- O=c1c2cc(Br)ccc2nc(-c2ccc([N+](=O)[O-])cc2)n1O — lower, 66.7%
- C=CCN(CC=C)C(=S)NC(=O)Cc1cccc2ccccc12 — lower, 25.1%
- CC(/C=C1\SC(=S)N(NS(=O)(=O)c2ccc(C)cc2)C1=O)=C\c1ccccc1 — lower, 32.4%
- O=c1c2cc(Cl)ccc2nc(-c2ccccc2)n1O — lower, 56.6%
- Cn1c(=S)[nH]c2sc3c(c2c1=O)CCC(C(C)(C)C)C3 (configuration not stated) — lower, 99.8%
- CC(CCc1ccccc1)NC(=S)NC(=O)c1ccco1 (configuration not stated) — lower, 43%
- O=C1C(=O)N(CCN2CCOCC2)C(c2cccnc2)/C1=C(/O)c1ccc(Cl)cc1 (configuration not stated) — lower, 6.1%
- COc1ccc(N(CC(=O)NCc2cccnc2)S(=O)(=O)c2ccccc2[N+](=O)[O-])c(OC)c1 — lower, 4.1%
- CC(C)CN1C(=O)/C(=C/c2cccs2)NC1=S — higher, 113%
- COc1ccc(NC(=S)NC(=O)c2csnn2)cc1 — lower, 81.7%
- CC(C)C(=O)Nc1cccc(C(=O)Nc2ccccc2C(=O)O)c1 — lower, 13.7%
- CC(=O)Nc1ccccc1C(=O)C(=O)Nc1ccc(Cl)cc1 — lower, 5.3%

With `COc1cc2c(cc1OC)C(c1ccc([N+](=O)[O-])cc1)N(C(C)=O)CC2` (configuration not stated) the activity change vs negative control was -4% (active).
With `CN(C)Cc1c(C(=O)N/N=C/c2ccccc2OCc2c(F)cccc2Cl)nnn1-c1nonc1N` the activity change vs negative control was -0.5% (active).
For `CCc1nc(C)ccc1OCC(=O)N1CCc2c([nH]c3ccccc23)C1c1ccccn1` (configuration not stated), the activity change vs negative control was -3.7% (active).
For `Cn1nc(C(F)(F)F)c(-c2ccc(Br)cc2)c1NC(=O)c1cccnc1`, the activity change vs negative control was -6.8% (active).
`Cc1ccc(/C(O)=C2\C(=O)C(=O)N(Cc3cccnc3)C2c2ccccc2[N+](=O)[O-])cc1` (configuration not stated) was tested, and the activity change vs negative control was -1.5% (active).
In the case of `CC(=O)Nc1ccccc1C(=O)C(=O)Nc1ccccc1`, the activity change vs negative control is reported as -2% (active).
